# PMC7862700, “An all-to-all approach to the identification of sequence-specific readers for epigenetic DNA modifications on cytosine”
# Tests used:
# Assay in all cases: DAPPL (digital affinity profiling via proximity ligation, sequencing); 10 mM Tris-HCl pH 7.5, 50 mM NaCl, 1 mM DTT, 4% glycerol, room temperature, 30 min; GST-TFs on glutathione beads, 16-mer random dsDNA library, 0.1% formaldehyde crosslink after washing; high values mean tight binding
# FLI1 = target: T1, FLI1 (Homo sapiens, UniProt Q01543 1-452); conditions: protein: recombinant; tags: N-terminal GST; dsDNA, one strand shown
# T1 sequence: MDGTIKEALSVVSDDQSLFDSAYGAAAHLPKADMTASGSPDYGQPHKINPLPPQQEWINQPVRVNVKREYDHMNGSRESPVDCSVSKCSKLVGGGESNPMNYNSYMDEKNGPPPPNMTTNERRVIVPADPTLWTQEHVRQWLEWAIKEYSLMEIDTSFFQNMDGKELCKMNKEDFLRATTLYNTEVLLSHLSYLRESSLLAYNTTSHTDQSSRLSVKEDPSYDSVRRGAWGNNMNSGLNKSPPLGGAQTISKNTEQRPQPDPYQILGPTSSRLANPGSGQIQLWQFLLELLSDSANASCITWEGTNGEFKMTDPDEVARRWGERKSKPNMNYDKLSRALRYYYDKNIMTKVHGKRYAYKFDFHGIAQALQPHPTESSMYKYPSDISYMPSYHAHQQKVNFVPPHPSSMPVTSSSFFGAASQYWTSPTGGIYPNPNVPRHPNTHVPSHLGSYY
# Summary of the method: (§1)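 Human transcription factors fused to GST were expressed in yeast, captured on glutathione beads, given DNA barcodes and pooled with a GST-only negative control. Pools were incubated with 200 nmole of a 16-mer random double-stranded DNA library in Tris/NaCl/DTT/glycerol buffer at room temperature for 30 min. They were then washed, crosslinked with 0.1% formaldehyde, proximity-ligated (BsaI/T4 ligase, 1 h, 37 °C), PCR-amplified and sequenced on an Illumina NextSeq500. Binding signal is each 6-mer's read frequency for a factor divided by its frequency for the GST control.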
# ELK1 = target: T2, ELK1 (Homo sapiens, UniProt P19419 1-428); conditions: protein: recombinant; tags: N-terminal GST; dsDNA, one strand shown
# T2 sequence: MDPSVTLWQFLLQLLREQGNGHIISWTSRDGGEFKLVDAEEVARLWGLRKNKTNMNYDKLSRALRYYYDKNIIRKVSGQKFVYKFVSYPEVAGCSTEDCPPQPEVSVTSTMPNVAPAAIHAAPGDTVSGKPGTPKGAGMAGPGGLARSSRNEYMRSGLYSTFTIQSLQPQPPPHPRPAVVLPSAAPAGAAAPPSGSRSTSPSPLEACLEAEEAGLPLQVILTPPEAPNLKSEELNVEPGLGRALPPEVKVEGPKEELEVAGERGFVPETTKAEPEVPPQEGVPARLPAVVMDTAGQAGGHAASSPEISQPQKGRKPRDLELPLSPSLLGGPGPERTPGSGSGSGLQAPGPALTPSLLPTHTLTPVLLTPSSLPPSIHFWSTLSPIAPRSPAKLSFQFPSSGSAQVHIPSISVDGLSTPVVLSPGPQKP
# Summary of the method: as §1
# GABPA = target: T3, GABPA (Homo sapiens, UniProt Q06546 1-454); conditions: protein: recombinant; tags: N-terminal GST; dsDNA, one strand shown
# T3 sequence: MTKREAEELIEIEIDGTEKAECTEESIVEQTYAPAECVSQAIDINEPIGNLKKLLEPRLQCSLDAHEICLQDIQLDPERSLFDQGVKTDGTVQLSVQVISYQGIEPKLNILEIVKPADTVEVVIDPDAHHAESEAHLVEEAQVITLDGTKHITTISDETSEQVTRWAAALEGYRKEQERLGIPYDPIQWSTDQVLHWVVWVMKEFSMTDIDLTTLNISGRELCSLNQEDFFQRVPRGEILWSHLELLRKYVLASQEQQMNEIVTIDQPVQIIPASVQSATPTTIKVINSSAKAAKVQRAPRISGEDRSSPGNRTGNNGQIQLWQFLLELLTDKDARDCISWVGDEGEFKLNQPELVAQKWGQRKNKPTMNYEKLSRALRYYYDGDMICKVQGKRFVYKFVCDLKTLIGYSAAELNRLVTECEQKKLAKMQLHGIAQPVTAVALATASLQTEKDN
# Summary of the method: as §1
# ERG = target: T4, ERG (Homo sapiens, UniProt P11308 1-479); conditions: protein: recombinant; tags: N-terminal GST; dsDNA, one strand shown
# T4 sequence: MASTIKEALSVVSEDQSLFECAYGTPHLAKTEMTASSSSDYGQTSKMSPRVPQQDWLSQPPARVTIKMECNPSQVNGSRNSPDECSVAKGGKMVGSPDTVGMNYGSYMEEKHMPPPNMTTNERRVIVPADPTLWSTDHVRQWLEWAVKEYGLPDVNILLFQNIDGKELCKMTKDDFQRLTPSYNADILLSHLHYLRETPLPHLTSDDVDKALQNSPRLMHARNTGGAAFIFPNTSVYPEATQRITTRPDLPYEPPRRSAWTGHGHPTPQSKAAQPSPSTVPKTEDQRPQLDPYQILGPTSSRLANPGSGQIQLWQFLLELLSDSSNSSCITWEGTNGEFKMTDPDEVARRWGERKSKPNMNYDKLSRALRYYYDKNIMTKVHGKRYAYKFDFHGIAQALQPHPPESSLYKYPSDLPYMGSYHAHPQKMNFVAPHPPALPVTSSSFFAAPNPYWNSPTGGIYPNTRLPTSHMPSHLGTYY
# Summary of the method: as §1
# ELF1 = ELF1 (Homo sapiens, UniProt P32519 1-619); conditions: protein: recombinant; tags: N-terminal GST; dsDNA, one strand shown
# Sequence of ELF1 (P32519 whole entry): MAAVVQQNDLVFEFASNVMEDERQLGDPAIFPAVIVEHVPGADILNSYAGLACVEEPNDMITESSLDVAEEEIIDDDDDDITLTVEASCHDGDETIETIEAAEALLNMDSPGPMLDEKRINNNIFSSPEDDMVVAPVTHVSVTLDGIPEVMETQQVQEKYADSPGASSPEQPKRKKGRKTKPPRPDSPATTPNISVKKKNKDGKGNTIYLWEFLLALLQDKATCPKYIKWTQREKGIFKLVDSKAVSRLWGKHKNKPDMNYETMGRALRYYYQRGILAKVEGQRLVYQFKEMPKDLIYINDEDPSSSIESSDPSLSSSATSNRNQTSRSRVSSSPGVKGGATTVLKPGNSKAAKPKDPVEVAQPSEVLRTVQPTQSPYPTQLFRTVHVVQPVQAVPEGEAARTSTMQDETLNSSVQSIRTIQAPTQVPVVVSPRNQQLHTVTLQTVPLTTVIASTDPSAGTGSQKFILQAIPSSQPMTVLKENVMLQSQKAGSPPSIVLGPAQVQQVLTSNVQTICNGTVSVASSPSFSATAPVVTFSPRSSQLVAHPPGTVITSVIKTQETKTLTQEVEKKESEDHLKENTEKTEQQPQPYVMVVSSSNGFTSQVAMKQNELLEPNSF
# Summary of the method: as §1
# EHF = target: T5, EHF (Homo sapiens, UniProt Q9NZC4 1-300); conditions: protein: recombinant; tags: N-terminal GST; dsDNA, one strand shown
# T5 sequence: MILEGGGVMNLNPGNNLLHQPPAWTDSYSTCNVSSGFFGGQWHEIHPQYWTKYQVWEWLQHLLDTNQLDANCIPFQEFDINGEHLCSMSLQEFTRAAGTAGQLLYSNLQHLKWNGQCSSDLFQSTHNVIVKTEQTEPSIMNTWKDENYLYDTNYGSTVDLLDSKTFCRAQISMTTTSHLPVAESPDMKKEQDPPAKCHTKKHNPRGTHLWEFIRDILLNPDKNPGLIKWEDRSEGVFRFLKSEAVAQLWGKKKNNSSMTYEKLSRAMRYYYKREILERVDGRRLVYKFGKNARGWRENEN
# Summary of the method: as §1
# SPI1 = SPI1 (Homo sapiens, UniProt P17947 1-270); conditions: protein: recombinant; tags: N-terminal GST; dsDNA, one strand shown
# Summary of the method: as §1
# SPIB = SPIB (Homo sapiens, UniProt Q01892 1-262); conditions: protein: recombinant; tags: N-terminal GST; dsDNA, one strand shown
# Sequence of SPIB (Q01892 whole entry): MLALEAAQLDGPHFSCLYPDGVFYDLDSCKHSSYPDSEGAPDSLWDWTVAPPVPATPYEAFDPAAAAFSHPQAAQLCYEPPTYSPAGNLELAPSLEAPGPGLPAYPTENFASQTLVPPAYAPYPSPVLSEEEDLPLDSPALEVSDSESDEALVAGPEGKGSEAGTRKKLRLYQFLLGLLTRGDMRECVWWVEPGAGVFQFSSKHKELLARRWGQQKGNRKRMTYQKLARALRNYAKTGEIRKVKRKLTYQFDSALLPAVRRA
# Summary of the method: as §1
# ELK3 = target: T6, ELK3 (Homo sapiens, UniProt P41970 1-407); conditions: protein: recombinant; tags: N-terminal GST; dsDNA, one strand shown
# T6 sequence: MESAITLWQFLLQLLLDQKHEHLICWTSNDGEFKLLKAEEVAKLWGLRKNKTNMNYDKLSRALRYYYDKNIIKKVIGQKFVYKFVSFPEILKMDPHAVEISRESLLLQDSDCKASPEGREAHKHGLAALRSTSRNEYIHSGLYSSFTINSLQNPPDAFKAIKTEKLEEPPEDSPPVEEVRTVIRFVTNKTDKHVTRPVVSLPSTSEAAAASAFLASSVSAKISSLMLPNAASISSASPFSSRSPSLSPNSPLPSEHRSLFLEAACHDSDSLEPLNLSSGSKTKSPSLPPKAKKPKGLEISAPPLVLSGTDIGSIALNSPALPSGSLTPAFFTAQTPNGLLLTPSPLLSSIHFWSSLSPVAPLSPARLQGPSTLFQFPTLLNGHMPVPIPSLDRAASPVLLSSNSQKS
# Summary of the method: as §1
# FEV = target: T7, FEV (Homo sapiens, UniProt Q99581 1-238); conditions: protein: recombinant; tags: N-terminal GST; dsDNA, one strand shown
# T7 sequence: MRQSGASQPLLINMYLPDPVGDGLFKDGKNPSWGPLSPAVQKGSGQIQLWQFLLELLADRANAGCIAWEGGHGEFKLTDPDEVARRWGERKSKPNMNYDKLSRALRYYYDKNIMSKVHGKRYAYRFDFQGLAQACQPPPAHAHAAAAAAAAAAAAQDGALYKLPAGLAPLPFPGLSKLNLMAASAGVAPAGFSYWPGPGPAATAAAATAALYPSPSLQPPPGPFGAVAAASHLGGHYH
# Summary of the method: as §1
# ETV5 = ETV5 (Homo sapiens, UniProt P41161 1-510); conditions: protein: recombinant; tags: N-terminal GST; dsDNA, one strand shown
# Sequence of ETV5 (P41161 whole entry): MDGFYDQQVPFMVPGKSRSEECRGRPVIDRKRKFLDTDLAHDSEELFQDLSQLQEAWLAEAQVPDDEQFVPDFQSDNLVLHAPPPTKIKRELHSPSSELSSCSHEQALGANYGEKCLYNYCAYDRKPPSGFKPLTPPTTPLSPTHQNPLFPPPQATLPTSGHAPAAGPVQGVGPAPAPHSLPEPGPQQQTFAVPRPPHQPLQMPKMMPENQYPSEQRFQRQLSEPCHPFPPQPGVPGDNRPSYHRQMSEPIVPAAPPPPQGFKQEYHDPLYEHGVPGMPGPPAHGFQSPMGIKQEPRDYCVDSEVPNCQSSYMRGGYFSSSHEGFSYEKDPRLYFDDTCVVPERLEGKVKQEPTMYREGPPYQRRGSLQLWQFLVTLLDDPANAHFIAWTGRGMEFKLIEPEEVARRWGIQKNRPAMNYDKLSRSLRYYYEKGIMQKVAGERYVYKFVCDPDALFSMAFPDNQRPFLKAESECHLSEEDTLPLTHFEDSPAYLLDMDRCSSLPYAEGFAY
# Summary of the method: as §1
# HSF1 = HSF1 (Homo sapiens, UniProt Q00613 1-529); conditions: protein: recombinant; tags: N-terminal GST; chain copies: 3; dsDNA, one strand shown
# Sequence of HSF1 (Q00613 whole entry): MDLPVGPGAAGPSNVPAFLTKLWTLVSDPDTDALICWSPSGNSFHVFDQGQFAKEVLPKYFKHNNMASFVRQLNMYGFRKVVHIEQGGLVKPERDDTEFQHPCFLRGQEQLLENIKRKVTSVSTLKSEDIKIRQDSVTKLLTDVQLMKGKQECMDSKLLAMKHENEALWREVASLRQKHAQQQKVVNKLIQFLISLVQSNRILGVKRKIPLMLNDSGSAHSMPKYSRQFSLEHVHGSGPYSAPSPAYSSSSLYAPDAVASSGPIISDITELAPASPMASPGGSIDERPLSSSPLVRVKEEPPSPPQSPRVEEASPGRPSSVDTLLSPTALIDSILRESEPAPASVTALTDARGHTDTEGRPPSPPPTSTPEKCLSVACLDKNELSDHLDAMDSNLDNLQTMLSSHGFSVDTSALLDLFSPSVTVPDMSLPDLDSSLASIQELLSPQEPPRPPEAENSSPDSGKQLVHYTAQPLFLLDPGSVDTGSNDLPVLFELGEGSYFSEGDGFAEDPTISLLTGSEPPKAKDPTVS
# Summary of the method: as §1
# SPIC = target: T8, SPIC (Homo sapiens, UniProt Q8N5J4 1-248); conditions: protein: recombinant; tags: N-terminal GST; dsDNA, one strand shown
# T8 sequence: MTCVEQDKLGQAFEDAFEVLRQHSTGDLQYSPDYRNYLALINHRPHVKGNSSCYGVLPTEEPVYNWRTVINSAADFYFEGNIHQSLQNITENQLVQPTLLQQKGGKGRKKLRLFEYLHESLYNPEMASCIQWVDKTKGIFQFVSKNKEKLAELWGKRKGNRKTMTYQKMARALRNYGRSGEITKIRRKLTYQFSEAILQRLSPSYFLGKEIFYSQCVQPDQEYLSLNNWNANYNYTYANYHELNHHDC
# Summary of the method: as §1
# ELF4 = ELF4 (Homo sapiens, UniProt Q99607 1-663); conditions: protein: recombinant; tags: N-terminal GST; dsDNA, one strand shown
# Sequence of ELF4 (Q99607 whole entry): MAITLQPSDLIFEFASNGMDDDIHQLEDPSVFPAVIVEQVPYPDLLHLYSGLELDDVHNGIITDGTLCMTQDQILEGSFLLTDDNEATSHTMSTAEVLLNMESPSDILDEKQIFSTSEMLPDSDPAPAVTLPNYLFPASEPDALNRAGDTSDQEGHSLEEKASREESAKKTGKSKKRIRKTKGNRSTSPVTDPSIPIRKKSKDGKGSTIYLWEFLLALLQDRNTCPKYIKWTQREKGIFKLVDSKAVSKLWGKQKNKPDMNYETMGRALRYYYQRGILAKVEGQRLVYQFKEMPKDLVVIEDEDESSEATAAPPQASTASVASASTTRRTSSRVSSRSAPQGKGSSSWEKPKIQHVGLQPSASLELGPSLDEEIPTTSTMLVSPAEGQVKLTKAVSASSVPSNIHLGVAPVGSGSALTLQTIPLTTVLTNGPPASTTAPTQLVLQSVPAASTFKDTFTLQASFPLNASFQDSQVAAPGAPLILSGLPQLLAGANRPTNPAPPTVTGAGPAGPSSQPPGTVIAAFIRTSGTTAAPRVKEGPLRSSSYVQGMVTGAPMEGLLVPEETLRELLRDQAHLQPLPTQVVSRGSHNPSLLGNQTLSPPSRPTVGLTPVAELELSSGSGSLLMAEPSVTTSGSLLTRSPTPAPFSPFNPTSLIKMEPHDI
# Summary of the method: as §1
# ELK4 = target: T9, ELK4 (Homo sapiens, UniProt P28324-2 1-405); conditions: protein: recombinant; tags: N-terminal GST; dsDNA, one strand shown
# T9 sequence: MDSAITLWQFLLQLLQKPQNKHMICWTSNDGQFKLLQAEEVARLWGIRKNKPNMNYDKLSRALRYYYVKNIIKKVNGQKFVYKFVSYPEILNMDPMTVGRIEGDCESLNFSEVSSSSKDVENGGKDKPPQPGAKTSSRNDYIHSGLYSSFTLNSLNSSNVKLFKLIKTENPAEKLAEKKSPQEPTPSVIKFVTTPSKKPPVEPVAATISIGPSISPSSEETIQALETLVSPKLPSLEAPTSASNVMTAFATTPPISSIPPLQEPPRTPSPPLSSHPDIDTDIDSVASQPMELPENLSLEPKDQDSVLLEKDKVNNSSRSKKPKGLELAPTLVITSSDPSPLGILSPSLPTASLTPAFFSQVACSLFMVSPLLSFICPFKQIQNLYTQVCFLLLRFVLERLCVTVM
# Summary of the method: as §1
# ETV2 = target: T10, ETV2 (Homo sapiens, UniProt O00321 1-342); conditions: protein: recombinant; tags: N-terminal GST; dsDNA, one strand shown
# T10 sequence: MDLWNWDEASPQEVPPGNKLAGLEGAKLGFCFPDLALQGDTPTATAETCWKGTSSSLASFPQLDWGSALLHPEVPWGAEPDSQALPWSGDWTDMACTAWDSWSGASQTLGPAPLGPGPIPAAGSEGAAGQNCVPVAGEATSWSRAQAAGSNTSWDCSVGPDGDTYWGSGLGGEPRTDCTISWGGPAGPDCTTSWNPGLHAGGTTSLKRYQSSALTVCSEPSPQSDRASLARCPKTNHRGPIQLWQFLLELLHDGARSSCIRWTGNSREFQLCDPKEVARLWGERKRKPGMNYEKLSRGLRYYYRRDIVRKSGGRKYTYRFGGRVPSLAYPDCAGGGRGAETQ
# Summary of the method: as §1
# ELF3 = target: T11, ELF3 (Homo sapiens, UniProt P78545 1-371); conditions: protein: recombinant; tags: N-terminal GST; dsDNA, one strand shown
# T11 sequence: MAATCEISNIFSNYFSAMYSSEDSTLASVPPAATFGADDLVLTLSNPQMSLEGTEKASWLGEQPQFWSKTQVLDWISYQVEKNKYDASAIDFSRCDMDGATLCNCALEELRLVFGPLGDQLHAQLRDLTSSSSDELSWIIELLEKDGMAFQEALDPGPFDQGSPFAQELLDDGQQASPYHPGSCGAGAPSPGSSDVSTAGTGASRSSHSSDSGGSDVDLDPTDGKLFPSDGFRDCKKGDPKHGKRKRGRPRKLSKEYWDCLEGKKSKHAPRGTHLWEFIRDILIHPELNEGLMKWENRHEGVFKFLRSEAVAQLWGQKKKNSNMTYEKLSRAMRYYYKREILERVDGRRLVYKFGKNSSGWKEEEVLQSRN
# Summary of the method: as §1
# CRX = CRX (Homo sapiens, UniProt O43186 1-299); conditions: protein: recombinant; tags: N-terminal GST; dsDNA, one strand shown
# Sequence of CRX (O43186 whole entry): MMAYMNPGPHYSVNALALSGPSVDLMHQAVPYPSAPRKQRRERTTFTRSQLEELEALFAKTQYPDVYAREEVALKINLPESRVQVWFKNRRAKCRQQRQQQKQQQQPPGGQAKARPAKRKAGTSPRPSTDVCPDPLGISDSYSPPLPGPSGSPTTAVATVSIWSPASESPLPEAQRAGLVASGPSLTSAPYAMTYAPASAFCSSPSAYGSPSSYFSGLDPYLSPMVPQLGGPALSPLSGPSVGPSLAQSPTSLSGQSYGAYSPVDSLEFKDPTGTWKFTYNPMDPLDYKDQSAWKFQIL
# Summary of the method: as §1
# ETV1 = ETV1 (Homo sapiens, UniProt P50549 1-477); conditions: protein: recombinant; tags: N-terminal GST; dsDNA, one strand shown
# Sequence of ETV1 (P50549 whole entry): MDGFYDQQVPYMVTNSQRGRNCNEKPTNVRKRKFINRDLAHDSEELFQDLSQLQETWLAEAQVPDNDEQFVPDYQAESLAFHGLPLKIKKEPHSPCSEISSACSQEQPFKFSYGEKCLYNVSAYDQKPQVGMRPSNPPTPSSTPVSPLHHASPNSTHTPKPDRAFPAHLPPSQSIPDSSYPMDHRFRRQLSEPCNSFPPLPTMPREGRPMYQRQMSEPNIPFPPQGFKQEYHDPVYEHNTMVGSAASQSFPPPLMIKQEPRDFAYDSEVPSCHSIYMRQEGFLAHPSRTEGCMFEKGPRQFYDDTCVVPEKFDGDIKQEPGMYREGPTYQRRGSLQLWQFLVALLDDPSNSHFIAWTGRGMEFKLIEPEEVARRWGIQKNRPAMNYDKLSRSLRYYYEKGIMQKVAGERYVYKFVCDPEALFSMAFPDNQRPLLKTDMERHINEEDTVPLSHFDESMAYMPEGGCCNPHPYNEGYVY
# Summary of the method: as §1
sequence,measurement,setting,value
AACACT,binding signal,FLI1,"1.27 fold enrichment (6-mer frequency, TF over GST control)"
same,binding signal,ELK1,"1.38 fold enrichment (6-mer frequency, TF over GST control)"
same,binding signal,GABPA,"1.32 fold enrichment (6-mer frequency, TF over GST control)"
same,binding signal,ERG,"1.31 fold enrichment (6-mer frequency, TF over GST control)"
same,binding signal,ELF1,"1.32 fold enrichment (6-mer frequency, TF over GST control)"
same,binding signal,EHF,"1.35 fold enrichment (6-mer frequency, TF over GST control)"
same,binding signal,SPI1,"1.36 fold enrichment (6-mer frequency, TF over GST control)"
same,binding signal,SPIB,"1.31 fold enrichment (6-mer frequency, TF over GST control)"
same,binding signal,ELK3,"1.23 fold enrichment (6-mer frequency, TF over GST control)"
same,binding signal,FEV,"1.26 fold enrichment (6-mer frequency, TF over GST control)"
same,binding signal,ETV5,"1.28 fold enrichment (6-mer frequency, TF over GST control)"
same,binding signal,HSF1,"1.18 fold enrichment (6-mer frequency, TF over GST control)"
same,binding signal,SPIC,"1.52 fold enrichment (6-mer frequency, TF over GST control)"
same,binding signal,ELF4,"1.3 fold enrichment (6-mer frequency, TF over GST control)"
same,binding signal,ELK4,"1.29 fold enrichment (6-mer frequency, TF over GST control)"
same,binding signal,ETV2,"1.26 fold enrichment (6-mer frequency, TF over GST control)"
same,binding signal,ELF3,"1.23 fold enrichment (6-mer frequency, TF over GST control)"
same,binding signal,CRX,"1.14 fold enrichment (6-mer frequency, TF over GST control)"
same,binding signal,ETV1,"1.25 fold enrichment (6-mer frequency, TF over GST control)"
